Source: the supplement of paper PMC12636033
± gives the standard deviation of the averaged measurements. The full ranking holds about 33,000 sequences; the median of “E-score (rank enrichment, -0.5 to 0.5)” is about -0.0075, and the highest 2% start at about 0.23. This is one part of a sample in which the highest values are shown more often than they occur.

system: WT Max(13-93) synthetic (M65Nle); assay: PBM 8-mer E-score (E-score (rank enrichment, -0.5 to 0.5)); higher = stronger preferential binding
Experimental: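 Protein binding microarray (universal PBM chip covering all 10-mers in fixed probe flanks) with chemically synthesized human Max(13-93) bHLH-LZ analogs (not full-length Max) bearing noncanonical residues (hArg, Tha, Aib, Nle at 65) and aromatic Cys staples. Read-out per 8-mer (and its reverse complement): E-score (rank-based enrichment, -0.5 to 0.5) and Z-score of median probe intensity.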

| Sequence | PBM 8-mer E-score |
| --- | --- |
| GCATTTTA | 0.16 ± 0.072 |
| ATTAACAG | 0.0545 ± 0.024 |
| ACGCGCCA | 0.0474 ± 0.11 |
| GAATGACA | 0.0853 ± 0.076 |
| AGATACAA | 0.126 ± 0.036 |
| CTGAACGC | -0.243 ± 0.0048 |
| ATACACGA | 0.194 ± 0.032 |
| ATAAAACG | 0.163 ± 0.16 |
| GCATAACA | 0.27 ± 0.04 |
| TATAATCA | 0.257 ± 0.014 |
| ATACATTG | 0.168 ± 0.05 |
| CTATATGA | 0.0892 ± 0.063 |
| ATTTTATA | 0.229 ± 0.058 |
| AATGGTCT | -0.085 ± 0.06 |
| CGCTGCAA | -0.0409 ± 0.02 |
| TGACCCAA | 0.106 ± 0.036 |
| AACCATTC | 0.0337 ± 0.04 |
| ATTACTAG | -0.00575 ± 0.14 |
| AGATAACC | 0.0122 ± 0.027 |
| ATGTTAAG | 0.107 ± 0.028 |
| AACGAGAT | -0.133 ± 0.092 |
| ATAATTAG | 0.237 ± 0.16 |
| CTAGTGGC | -0.019 ± 0.044 |
| GATGGCAA | 0.158 ± 0.091 |
| AAAACAAT | 0.259 ± 0.0082 |

| Sequence | PBM 8-mer E-score |
| --- | --- |
| AGTAACAT | 0.165 ± 0.019 |
| CCGTGCTA | -0.0393 ± 0.0021 |
| CAGAGAAC | -0.0299 ± 0.06 |
| TGATCGAA | 0.0153 ± 0.063 |
| ATTAACAA | 0.289 ± 0.057 |
| ATATTACC | 0.267 ± 0.029 |
| AATATATT | 0.197 ± 0.047 |
| GGTTTCAA | 0.077 ± 0.0057 |
| CGGCAATC | -0.205 ± 0.029 |
| CCGACTCA | -0.185 ± 0.0089 |
| ATGCATTC | 0.197 ± 0.016 |
| ATAACAAG | 0.223 ± 0.0096 |
| GACATGCC | 0.167 ± 0.019 |
| AGGTCTTG | -0.116 ± 0.084 |
| GTATATTA | 0.226 ± 0.027 |
| AAGCGTTG | -0.0943 ± 0.073 |
| AATAACAC | 0.0775 ± 0.12 |
| ATAACATA | 0.266 ± 0.023 |
| AGGTGGTC | -0.0706 ± 0.0051 |
| AACTATTG | 0.139 ± 0.033 |
| CTGGACAA | -0.0424 ± 0.18 |
| CAATGACA | 0.184 ± 0.075 |
| ATATTATA | 0.309 ± 0.018 |
| CATGTGGC | 0.3003 ± 0.0019 |
| CATTCTAC | 0.0976 ± 0.045 |

| Sequence | PBM 8-mer E-score |
| --- | --- |
| ATAAGTTA | 0.258 ± 0.062 |
| ACATGGCC | 0.232 ± 0.14 |
| ATCTTTTG | 0.00161 ± 0.044 |
| GAAATCAA | 0.138 ± 0.029 |
| ATCGTGAC | -0.123 ± 0.014 |
| GTGTGTAA | 0.0936 ± 0.013 |
| AGCATGCG | 0.326 ± 0.055 |
| TAGTGCAA | 0.023 ± 0.006 |
| TACAAATA | 0.154 ± 0.042 |
| ACTACACA | 0.306 ± 0.067 |
| AGGGCCGA | 0.0332 ± 0.068 |
| AACATGTG | 0.412 ± 0.017 |
| CGTGCACG | 0.293 ± 0.049 |
| CGCGCAAG | -0.09 ± 0.021 |
| AGGTGATG | -0.035 ± 0.048 |
| AAGGTGCT | 0.0391 ± 0.026 |
| GACAACGC | 0.1 ± 0.061 |
| GCATAATA | 0.195 ± 0.12 |
| AATGATAC | 0.2224 ± 0.00047 |
| AACCTCAT | 0.156 ± 0.065 |
| CTATTACA | 0.14 ± 0.048 |
| AGACACCC | -0.159 ± 0.022 |
| ATCGCTCC | -0.0658 ± 0.15 |
| CACGAGTA | 0.237 ± 0.0057 |
| TGATATAA | 0.155 ± 0.021 |

| Sequence | PBM 8-mer E-score |
| --- | --- |
| AATACCAA | 0.0858 ± 0.08 |
| CACGCGCC | 0.238 ± 0.013 |
| ACATCCGA | -0.16 ± 0.072 |
| ACATATGG | 0.155 ± 0.071 |
| ATGCCGCC | -0.15 ± 0.1 |
| CAAAAATA | 0.185 ± 0.02 |
| ATGATGTA | 0.197 ± 0.047 |
| CTCAAACA | 0.117 ± 0.014 |
| CCCGCTAC | 0.047 ± 0.0079 |
| GATATTAC | 0.237 ± 0.02 |
| GCGTGTAA | 0.18 ± 0.091 |
| AGGACGGC | -0.0864 ± 0.17 |
| AACGTGAC | 0.205 ± 0.016 |
| AACGTAAA | 0.198 ± 0.065 |
| CAAGTGGG | 0.0824 ± 0.037 |
| ATGACAAG | 0.119 ± 0.12 |
| CCGGCGTA | -0.17 ± 0.049 |
| CAATATGA | 0.183 ± 0.027 |
| AAAACAGC | 0.0957 ± 0.12 |
| AGATTGGG | 0.0796 ± 0.049 |
| CTCATAGC | -0.112 ± 0.12 |
| ACCATATA | 0.248 ± 0.043 |
| AACGTAAC | 0.192 ± 0.0073 |
| GCATGCGC | 0.251 ± 0.056 |
| GCCTTGCC | -0.201 ± 0.024 |

| Sequence | PBM 8-mer E-score |
| --- | --- |
| AACGAGCG | -0.0104 ± 0.028 |
| AACGCATC | 0.0593 ± 0.014 |
| CGAAACGC | -0.14 ± 0.0054 |
| AACCAGCA | -0.0798 ± 0.12 |
| AAATGTTA | 0.127 ± 0.032 |
| AGGAGATA | 0.0677 ± 0.065 |
| TAAATATA | 0.253 ± 0.0074 |
| CTGAGGAA | -0.111 ± 0.035 |
| ACTTGGCT | -0.128 ± 0.062 |
| CGTTAGGC | 0.0594 ± 0.11 |
| GCGTGTGA | 0.201 ± 0.034 |
| GTGCCTCA | -0.133 ± 0.12 |
| AGATTTAC | 0.119 ± 0.041 |
| ACATTGTA | 0.153 ± 0.06 |
| CCGTGGTC | -0.211 ± 0.023 |
| TCTTACCA | -0.0372 ± 0.041 |
| AACAATAA | 0.213 ± 0.15 |
| GGGCCATA | 0.00373 ± 0.018 |
| GATAACAA | 0.0563 ± 0.033 |
| ACATAATA | 0.288 ± 0.01 |
| ATATGTGA | 0.278 ± 0.14 |
| ACAGGAGA | 0.0713 ± 0.014 |
| AGAAAGTA | 0.204 ± 0.0097 |
| CCACGCGC | 0.152 ± 0.035 |
| GTATGAAA | 0.222 ± 0.033 |

| Sequence | PBM 8-mer E-score |
| --- | --- |
| ACGTTAGG | 0.107 ± 0.099 |
| GCACGTAC | 0.0338 ± 0.094 |
| GATCTCGA | -0.159 ± 0.022 |
| GTGTGCCA | -0.0682 ± 0.094 |
| AAGCACGA | 0.125 ± 0.0091 |
| GATTCCCA | -0.0229 ± 0.034 |
| CTTAAATA | 0.139 ± 0.023 |
| CGATATAG | -0.0681 ± 0.07 |
| AACCACGA | 0.198 ± 0.016 |
| CCATGTTA | 0.103 ± 0.095 |
| GATATTAA | 0.029 ± 0.025 |
| CCGCTGAC | -0.231 ± 0.04 |
| ACGTGCAC | 0.391 ± 0.021 |
| ACTACAGT | 0.0566 ± 0.059 |
| ATGCGCAC | 0.102 ± 0.09 |
| ATTTATTA | 0.152 ± 0.031 |
| TGCGTTAA | -0.0126 ± 0.025 |
| ATACAAAT | 0.249 ± 0.035 |
| ATGCATTA | 0.265 ± 0.055 |
| TCATGCAA | 0.174 ± 0.02 |
| AGAAGTAA | 0.154 ± 0.0017 |
| AGGGCACT | -0.053 ± 0.033 |
| CTGTGAAA | 0.00343 ± 0.13 |
| TATGTTGA | 0.233 ± 0.0055 |
| CTTTTCTA | 0.0691 ± 0.035 |

| Sequence | PBM 8-mer E-score |
| --- | --- |
| AATGATCC | -0.122 ± 0.097 |
| AACCACAT | 0.282 ± 0.045 |
| AAACTACT | 0.232 ± 0.034 |
| CAGGACGG | -0.162 ± 0.092 |
| GTATAACA | 0.202 ± 0.035 |
| ATCACACG | 0.199 ± 0.029 |
| ATTGTCTC | -0.142 ± 0.088 |
| AACACATG | 0.368 ± 0.0069 |
| TCACGTAA | 0.129 ± 0.01 |
| TCACATGA | 0.229 ± 0.011 |
| CAAGGCCA | 0.0607 ± 0.0078 |
| CTAACGCA | 0.12 ± 0.0043 |
| AATACATG | 0.243 ± 0.072 |
| CTCGAATA | -0.174 ± 0.064 |
| CCCAGTTA | -0.0517 ± 0.012 |
| CAACATAC | 0.112 ± 0.046 |
| CAATAAAC | 0.139 ± 0.04 |
| CTGGTGAA | -0.0735 ± 0.0064 |
| AGTTTAAA | 0.164 ± 0.0074 |
| CAATAACG | 0.0031 ± 0.057 |
| CCACGTAG | -0.0793 ± 0.044 |
| ACGTTTAG | 0.0123 ± 0.031 |
